About 7,900 targets were measured; listed, in parts, are those with a hit and a random draw of the rest. About 0.6% of all pairs of compound and target were hits. A number with no mark means an inactive call.
Experiments:
Experiment in all cases: log2 fold change, soluble protein after heating vs DMSO (PISA); higher = thermal stabilisation; K562 cells, 10 uM, 30 min; active = over 0.2 and 3.5 SD of the protein, either way, in both replicates (recomputed)
[1] = compound: COC1=CC=C(C=C1)CN2C=CC3=C2C=C(C=C3)C(=O)NO
Summary of the method: (§1)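 Values are thermal stability changes relative to control samples and are taken from duplicates. They are stated as log2 fold changes. Before quantification by TMTpro 16plex LC-MS/MS with equalised channel sums, K562 cells at 2×10^6 cells/mL were treated with 10 μM compound for 30 min, heated in aliquots for 3 min across 48°C-58°C, pooled, extracted in PBS with 0.5% NP-40 at 4°C, and centrifuged at 21,000xg for 90 min to give the soluble supernatant.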

filanesib = compound: CON(C)C(=O)N1N=C(c2cc(F)ccc2F)S[C@@]1(CCCN)c1ccccc1 [filanesib]
Summary of the method: as §1

zotarolimus = compound: CO[C@H]1C[C@@H]2CC[C@@H](C)[C@@](O)(O2)C(=O)C(=O)N2CCCC[C@H]2C(=O)O[C@H]([C@H](C)C[C@@H]2CC[C@H](n3cnnn3)[C@H](OC)C2)CC(=O)[C@H](C)/C=C(\C)[C@@H](O)[C@@H](OC)C(=O)[C@H](C)C[C@H](C)/C=C/C=C/C=C/1C [zotarolimus]
Summary of the method: as §1

idasanutlin = compound: COc1cc(C(=O)O)ccc1NC(=O)[C@@H]1N[C@@H](CC(C)(C)C)[C@](C#N)(c2ccc(Cl)cc2F)[C@H]1c1cccc(Cl)c1F [idasanutlin]
Summary of the method: as §1

alisertib = compound: COc1cc(Nc2ncc3c(n2)-c2ccc(Cl)cc2C(c2c(F)cccc2OC)=NC3)ccc1C(=O)O [alisertib]
Summary of the method: as §1

[2] = compound: COc1cc2nc(-c3cc(F)ccc3O)nc(N[C@@H]3CNC[C@H]3C(C)(C)O)c2cc1OC
Summary of the method: as §1

gefitinib = compound: COc1cc2ncnc(Nc3ccc(F)c(Cl)c3)c2cc1OCCCN1CCOCC1 [gefitinib]
Summary of the method: as §1

[3] = compound: COc1cccc2cc(-c3nc([C@H]4CC[C@H](C(=O)O)CC4)n4ncnc(N)c34)[nH]c12
Summary of the method: as §1

lapatinib = compound: CS(=O)(=O)CCNCc1ccc(-c2ccc3ncnc(Nc4ccc(OCc5cccc(F)c5)c(Cl)c4)c3c2)o1 [lapatinib]
Summary of the method: as §1

pictilisib = compound: CS(=O)(=O)N1CCN(Cc2cc3nc(-c4cccc5[nH]ncc45)nc(N4CCOCC4)c3s2)CC1 [pictilisib]
Summary of the method: as §1

[4] = compound: CS(=O)(=O)c1ccc(-c2cnc(N)c(C(=O)Nc3ccccc3)n2)cc1
Summary of the method: as §1

crizotinib = compound: C[C@@H](Oc1cc(-c2cnn(C3CCNCC3)c2)cnc1N)c1c(Cl)ccc(F)c1Cl [crizotinib]
Summary of the method: as §1

[5] = compound: C[C@@H]1COCCN1C2=NC(=NC(=C2)C3(CC3)S(=O)(=O)C)C4=C5C=CNC5=CC=C4
Summary of the method: as §1

[6] = compound: C[C@H](C1=CC=C(C=C1)C(=O)NC2=C3C=CNC3=NC=C2)N
Summary of the method: as §1

duvelisib = compound: C[C@H](Nc1ncnc2nc[nH]c12)c1cc2cccc(Cl)c2c(=O)n1-c1ccccc1 [duvelisib]
Summary of the method: as §1

gandotinib = compound: Cc1cc(Nc2cc(CN3CCOCC3)c3nc(C)c(Cc4ccc(Cl)cc4F)n3n2)n[nH]1 [gandotinib]
Summary of the method: as §1

tozasertib = compound: Cc1cc(Nc2cc(N3CCN(C)CC3)nc(Sc3ccc(NC(=O)C4CC4)cc3)n2)n[nH]1 [tozasertib]
Summary of the method: as §1

[7] = compound: Cc1cc(SCc2sc(-c3ccc(C(F)(F)F)cc3)nc2C)ccc1OCC(=O)O
Summary of the method: as §1

doramapimod = compound: Cc1ccc(-n2nc(C(C)(C)C)cc2NC(=O)Nc2ccc(OCCN3CCOCC3)c3ccccc23)cc1 [doramapimod]
Summary of the method: as §1

ispinesib = compound: Cc1ccc(C(=O)N(CCCN)[C@@H](c2nc3cc(Cl)ccc3c(=O)n2Cc2ccccc2)C(C)C)cc1 [ispinesib]
Summary of the method: as §1

UniProt Q7Z7E8, sequence (Q7Z7E8 whole entry, looked up): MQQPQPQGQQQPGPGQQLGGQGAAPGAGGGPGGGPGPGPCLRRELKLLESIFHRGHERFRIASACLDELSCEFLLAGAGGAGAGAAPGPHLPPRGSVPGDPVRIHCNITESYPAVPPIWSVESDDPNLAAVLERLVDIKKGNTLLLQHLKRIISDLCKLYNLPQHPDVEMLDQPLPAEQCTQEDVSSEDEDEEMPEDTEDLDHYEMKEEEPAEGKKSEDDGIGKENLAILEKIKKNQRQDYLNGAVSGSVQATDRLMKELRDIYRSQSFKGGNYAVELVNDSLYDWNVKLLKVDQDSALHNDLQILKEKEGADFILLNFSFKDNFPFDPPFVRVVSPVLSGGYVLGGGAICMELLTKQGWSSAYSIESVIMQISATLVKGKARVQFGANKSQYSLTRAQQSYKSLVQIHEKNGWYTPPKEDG
UniProt Q86SZ2, sequence (Q86SZ2 whole entry, looked up): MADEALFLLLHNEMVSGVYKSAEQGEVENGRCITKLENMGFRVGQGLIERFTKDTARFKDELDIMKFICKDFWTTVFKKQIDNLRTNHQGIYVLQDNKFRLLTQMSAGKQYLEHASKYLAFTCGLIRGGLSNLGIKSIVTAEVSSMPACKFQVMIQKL
UniProt Q969X6, sequence (Q969X6 whole entry, looked up): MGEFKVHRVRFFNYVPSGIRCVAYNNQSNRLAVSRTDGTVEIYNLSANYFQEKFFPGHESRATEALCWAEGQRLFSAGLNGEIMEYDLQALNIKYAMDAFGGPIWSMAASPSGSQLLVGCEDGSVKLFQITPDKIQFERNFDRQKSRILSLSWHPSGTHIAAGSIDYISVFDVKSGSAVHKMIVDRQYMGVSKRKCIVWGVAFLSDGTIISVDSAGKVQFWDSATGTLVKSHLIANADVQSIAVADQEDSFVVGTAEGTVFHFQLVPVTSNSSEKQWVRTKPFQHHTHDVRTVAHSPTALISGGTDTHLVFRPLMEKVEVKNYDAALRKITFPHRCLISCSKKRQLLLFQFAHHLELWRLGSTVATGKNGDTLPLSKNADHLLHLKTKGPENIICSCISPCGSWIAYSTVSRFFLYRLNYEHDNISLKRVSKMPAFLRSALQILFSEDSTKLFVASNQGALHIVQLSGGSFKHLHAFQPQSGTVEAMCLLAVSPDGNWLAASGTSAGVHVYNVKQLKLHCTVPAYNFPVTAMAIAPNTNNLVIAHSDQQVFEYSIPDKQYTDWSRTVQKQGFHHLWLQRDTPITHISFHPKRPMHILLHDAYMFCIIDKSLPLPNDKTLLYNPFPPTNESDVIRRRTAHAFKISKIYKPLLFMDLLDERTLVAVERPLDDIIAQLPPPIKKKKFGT
UniProt O60784, sequence (O60784 whole entry, looked up): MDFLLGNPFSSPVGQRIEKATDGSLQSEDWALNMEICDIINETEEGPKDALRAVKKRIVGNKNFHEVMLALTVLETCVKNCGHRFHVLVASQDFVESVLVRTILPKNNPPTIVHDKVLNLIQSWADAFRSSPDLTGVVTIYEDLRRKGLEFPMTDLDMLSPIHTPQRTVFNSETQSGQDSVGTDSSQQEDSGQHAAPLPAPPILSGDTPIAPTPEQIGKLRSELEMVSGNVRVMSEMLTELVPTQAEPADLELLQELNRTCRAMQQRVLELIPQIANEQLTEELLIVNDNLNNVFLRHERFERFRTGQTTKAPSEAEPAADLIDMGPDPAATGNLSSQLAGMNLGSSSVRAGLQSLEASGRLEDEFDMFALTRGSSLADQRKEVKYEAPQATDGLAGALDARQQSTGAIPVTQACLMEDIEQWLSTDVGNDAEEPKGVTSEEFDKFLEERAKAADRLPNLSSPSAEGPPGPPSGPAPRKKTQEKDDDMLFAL
UniProt Q8NCE0, sequence (Q8NCE0 whole entry, looked up): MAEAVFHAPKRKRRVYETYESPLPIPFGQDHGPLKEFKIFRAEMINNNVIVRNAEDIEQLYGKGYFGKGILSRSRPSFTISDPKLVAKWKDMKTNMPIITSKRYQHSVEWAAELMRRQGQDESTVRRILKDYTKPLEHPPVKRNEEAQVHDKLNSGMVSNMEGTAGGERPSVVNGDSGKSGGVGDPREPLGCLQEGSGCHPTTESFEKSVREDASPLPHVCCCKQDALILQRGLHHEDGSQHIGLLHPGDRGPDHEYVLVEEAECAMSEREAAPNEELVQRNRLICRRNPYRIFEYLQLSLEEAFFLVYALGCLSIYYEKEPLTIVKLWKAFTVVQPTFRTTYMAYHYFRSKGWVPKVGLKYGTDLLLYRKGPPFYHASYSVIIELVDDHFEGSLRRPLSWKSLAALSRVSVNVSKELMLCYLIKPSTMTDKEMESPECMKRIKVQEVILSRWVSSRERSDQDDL
UniProt O14787, sequence (O14787 whole entry, looked up): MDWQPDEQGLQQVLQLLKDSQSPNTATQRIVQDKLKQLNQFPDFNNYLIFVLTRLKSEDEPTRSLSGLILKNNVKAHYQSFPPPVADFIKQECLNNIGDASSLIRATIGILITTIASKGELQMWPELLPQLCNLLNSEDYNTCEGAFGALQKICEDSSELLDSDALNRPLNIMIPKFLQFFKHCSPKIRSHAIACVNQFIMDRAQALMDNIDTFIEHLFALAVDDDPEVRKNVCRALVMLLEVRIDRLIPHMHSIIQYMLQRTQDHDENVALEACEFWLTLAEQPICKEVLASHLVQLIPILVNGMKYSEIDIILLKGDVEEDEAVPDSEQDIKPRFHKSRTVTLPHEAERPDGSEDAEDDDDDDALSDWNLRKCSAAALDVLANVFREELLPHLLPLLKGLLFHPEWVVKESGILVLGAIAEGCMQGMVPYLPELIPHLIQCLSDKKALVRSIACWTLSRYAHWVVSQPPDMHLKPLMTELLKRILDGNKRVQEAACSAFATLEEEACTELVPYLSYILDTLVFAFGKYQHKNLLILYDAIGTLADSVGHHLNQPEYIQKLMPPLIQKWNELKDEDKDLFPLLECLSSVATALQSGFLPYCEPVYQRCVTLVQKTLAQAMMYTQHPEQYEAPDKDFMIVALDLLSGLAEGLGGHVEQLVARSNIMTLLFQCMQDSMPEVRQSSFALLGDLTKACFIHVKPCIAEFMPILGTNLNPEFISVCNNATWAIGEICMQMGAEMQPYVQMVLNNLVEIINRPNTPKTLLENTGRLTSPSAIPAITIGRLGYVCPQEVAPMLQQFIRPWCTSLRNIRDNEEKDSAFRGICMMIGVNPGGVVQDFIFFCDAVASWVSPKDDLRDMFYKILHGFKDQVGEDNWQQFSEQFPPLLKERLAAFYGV
WASHC2C, A0A096LPC5, sequence (A0A096LPC5 whole entry, looked up): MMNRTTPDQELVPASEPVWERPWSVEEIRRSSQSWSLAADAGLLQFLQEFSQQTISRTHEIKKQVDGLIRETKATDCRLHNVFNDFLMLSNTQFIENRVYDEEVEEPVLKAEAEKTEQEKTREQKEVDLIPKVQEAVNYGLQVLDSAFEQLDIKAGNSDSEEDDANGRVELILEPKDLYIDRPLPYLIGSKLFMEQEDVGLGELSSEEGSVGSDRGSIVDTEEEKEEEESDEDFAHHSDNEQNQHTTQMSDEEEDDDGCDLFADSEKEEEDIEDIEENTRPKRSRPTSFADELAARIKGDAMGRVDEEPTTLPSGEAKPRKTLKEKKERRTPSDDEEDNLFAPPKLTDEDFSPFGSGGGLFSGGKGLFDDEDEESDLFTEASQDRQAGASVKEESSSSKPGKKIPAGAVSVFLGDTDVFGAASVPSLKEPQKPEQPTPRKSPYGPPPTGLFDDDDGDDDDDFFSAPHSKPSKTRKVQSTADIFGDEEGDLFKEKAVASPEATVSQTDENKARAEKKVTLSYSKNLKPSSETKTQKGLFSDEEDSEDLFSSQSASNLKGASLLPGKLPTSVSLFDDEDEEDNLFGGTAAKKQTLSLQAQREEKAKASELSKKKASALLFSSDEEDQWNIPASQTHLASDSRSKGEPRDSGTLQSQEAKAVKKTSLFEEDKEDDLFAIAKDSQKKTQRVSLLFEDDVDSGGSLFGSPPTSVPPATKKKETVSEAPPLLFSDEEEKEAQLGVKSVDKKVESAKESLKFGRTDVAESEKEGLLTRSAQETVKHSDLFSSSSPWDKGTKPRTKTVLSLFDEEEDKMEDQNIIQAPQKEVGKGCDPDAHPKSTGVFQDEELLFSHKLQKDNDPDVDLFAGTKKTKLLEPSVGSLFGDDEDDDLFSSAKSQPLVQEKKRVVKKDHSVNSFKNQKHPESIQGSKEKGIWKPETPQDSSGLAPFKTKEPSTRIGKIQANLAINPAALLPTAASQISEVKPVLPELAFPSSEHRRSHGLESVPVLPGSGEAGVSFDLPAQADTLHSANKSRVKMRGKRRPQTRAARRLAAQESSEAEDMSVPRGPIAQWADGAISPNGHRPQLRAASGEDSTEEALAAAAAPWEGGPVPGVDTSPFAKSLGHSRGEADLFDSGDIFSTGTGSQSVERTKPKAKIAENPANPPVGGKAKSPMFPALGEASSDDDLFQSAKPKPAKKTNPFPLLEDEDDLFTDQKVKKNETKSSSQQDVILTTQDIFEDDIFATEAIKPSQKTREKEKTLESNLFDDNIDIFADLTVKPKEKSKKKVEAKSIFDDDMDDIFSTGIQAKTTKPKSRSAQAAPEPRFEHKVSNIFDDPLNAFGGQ
UniProt Q01081, sequence (Q01081 whole entry, looked up): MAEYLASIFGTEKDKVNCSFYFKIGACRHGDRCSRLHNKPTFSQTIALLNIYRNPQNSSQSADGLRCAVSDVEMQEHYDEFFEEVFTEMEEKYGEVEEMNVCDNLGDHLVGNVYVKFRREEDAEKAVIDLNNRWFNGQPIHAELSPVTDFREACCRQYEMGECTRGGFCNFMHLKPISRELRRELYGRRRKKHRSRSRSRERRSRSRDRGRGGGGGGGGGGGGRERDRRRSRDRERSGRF
UniProt Q9Y385, sequence (Q9Y385 whole entry, looked up): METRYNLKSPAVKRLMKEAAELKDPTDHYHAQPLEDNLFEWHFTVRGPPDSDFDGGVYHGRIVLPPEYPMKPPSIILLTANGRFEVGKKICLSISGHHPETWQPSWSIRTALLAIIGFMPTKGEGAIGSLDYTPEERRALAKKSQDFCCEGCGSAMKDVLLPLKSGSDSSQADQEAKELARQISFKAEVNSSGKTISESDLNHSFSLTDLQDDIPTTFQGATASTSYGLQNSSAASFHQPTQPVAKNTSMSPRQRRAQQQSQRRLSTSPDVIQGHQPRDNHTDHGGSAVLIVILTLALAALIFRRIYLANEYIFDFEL

| Target | log2 fold change [1] | log2 fold change (filanesib) | log2 fold change (zotarolimus) | log2 fold change (idasanutlin) | log2 fold change (alisertib) | log2 fold change [2] | log2 fold change (gefitinib) | log2 fold change [3] | log2 fold change (lapatinib) | log2 fold change (pictilisib) | log2 fold change [4] | log2 fold change (crizotinib) | log2 fold change [5] | log2 fold change [6] | log2 fold change (duvelisib) | log2 fold change (gandotinib) | log2 fold change (tozasertib) | log2 fold change [7] | log2 fold change (doramapimod) | log2 fold change (ispinesib) |
| --- | --- | --- | --- | --- | --- | --- | --- | --- | --- | --- | --- | --- | --- | --- | --- | --- | --- | --- | --- | --- |
| TOM1 isoform 2 (UniProt O60784) | -0.118 | -0.031 | -0.001 | 0.056 | -0.002 | -0.039 | -0.031 | 0 | 0.014 | -0.154 | 0.146 | -0.002 | 0.035 | -0.096 | 0.043 | 0.101 | 0.013 | 0.023 | -0.078 | -0.043 |
| UTP4 (UniProt Q969X6) | -0.05 | -0.043 | -0.017 | -0.034 | -0.095 | 0.132 | 0 | 0.029 | -0.006 | 0.035 | -0.013 | 0.019 | 0.055 | 0.004 | 0.022 | 0.004 | 0.006 | -0.056 | 0.012 | 0.066 |
| TNPO2 (UniProt O14787) | -0.022 | -0.005 | 0.065 | -0.194 | -0.071 | -0.069 | 0.027 | -0.038 | -0.048 | -0.076 | 0.019 | -0.153 | 0.046 | -0.037 | 0.03 | -0.059 | 0.077 | 0.048 | 0.011 | -0.14 |
| WASHC2C, A0A096LPC5 | -0.072 | 0.057 | -0.062 | 0.146 | -0.042 | 0.305 | 0.018 | 0.098 | -0.141 | 0.048 | -0.078 | -0.363 | 0.031 | 0.025 | 0.15 | 0.189 | 0.007 | -0.053 | 0.02 | -0.135 |
| U2AF1 isoform 2 (UniProt Q01081) | 0.165 | 0.034 | 0.043 | 0.055 | -0.019 | 0.06 | 0.036 | 0.045 | 0 | 0.069 | -0.046 | 0.067 | 0.03 | -0.134 | 0.044 | -0.005 | 0.05 | 0.114 | -0.143 | 0 |
| UBE2J1 (UniProt Q9Y385) | -0.209 | 0.119 | 0.046 | -0.12 | -0.259 | 0.232 | -0.035 | 0.241 | -0.064 | -0.081 | 0.06 | -0.172 | 0.026 | -0.043 | 0.179 | -0.151 | 0.026 | -0.01 | -0.26 | -0.016 |
| VPS53 isoform 4 (UniProt Q5VIR6) | 0.015 | -0.008 | 0.095 | -0.048 | 0.01 | 0.089 | 0.025 | 0.003 | 0.012 | -0.066 | 0.087 | -0.095 | -0.004 | 0.006 | -0.033 | 0 | 0.061 | 0.059 | 0.036 | -0.113 |
| WDR47 (UniProt O94967) | 0.057 | -0.014 | -0.006 | -0.071 | 0.21 | -0.029 | -0.001 | 0.061 | -0.007 | 0.077 | -0.024 | 0.048 | 0.024 | -0.003 | 0.109 | 0.09 | -0.052 | -0.011 | -0.034 | 0.025 |
| XPO1 (UniProt O14980) | 0.074 | -0.121 | 0.004 | -0.123 | -0.003 | 0.023 | -0.032 | 0.001 | -0.023 | -0.071 | -0.016 | -0.138 | 0.089 | 0.006 | -0.024 | -0.223 | 0.027 | 0.094 | -0.034 | -0.081 |
| TRAPPC8 (UniProt Q9Y2L5) | 0.032 | -0.017 | 0.03 | -0.059 | 0.003 | 0.013 | 0.009 | -0.021 | 0.021 | -0.001 | 0.036 | -0.033 | -0.008 | 0.032 | 0.002 | -0.056 | 0.015 | 0.117 | -0.012 | -0.138 |
| TRAPPC6B (UniProt Q86SZ2) | 0.055 | -0.023 | 0.012 | -0.023 | -0.009 | -0.003 | 0.042 | 0.028 | 0.019 | 0.02 | -0.008 | 0.024 | 0.111 | -0.069 | 0.044 | -0.045 | 0.014 | -0.014 | 0.025 | 0.014 |
| TMEM177 (UniProt Q53S58) | -0.037 | -0.115 | 0.019 | -0.077 | -0.199 | -0.154 | 0.077 | 0.086 | -0.016 | 0.151 | 0.005 | 0.033 | 0.065 | 0.011 | 0.039 | 0.025 | 0.087 | 0.053 | -0.062 | -0.304 (active) |
| UBE2Q1 (UniProt Q7Z7E8) | -0.09 | -0.042 | 0.022 | 0.006 | -0.055 | 0.012 | -0.02 | -0.044 | 0.01 | 0.039 | 0 | -0.061 | 0.092 | 0.004 | 0.003 | -0.196 | 0.036 | 0.07 | 0.029 | -0.001 |
| TSEN2 (UniProt Q8NCE0) | 0.018 | 0.043 | 0 | -0.065 | -0.075 | 0.077 | 0.028 | 0.114 | -0.015 | 0.013 | -0.198 | 0.052 | 0.014 | 0 | 0.049 | -0.127 | -0.048 | 0.056 | -0.057 | -0.074 |
| WDR37 isoform 2 (UniProt Q9Y2I8) | 0.033 | 0.117 | -0.063 | 0.081 | -0.018 | 0.034 | -0.006 | -0.029 | 0.035 | 0.046 | 0.026 | 0 | 0.041 | 0.11 | -0.113 | 0.069 | 0.055 | 0.15 | 0.02 | 0.055 |
| TMEM192 (UniProt Q8IY95) | -0.036 | -0.162 | -0.047 | 0.037 | -0.048 | -0.009 | -0.047 | 0.099 | -0.02 | 0.038 | 0.074 | -0.45 (active) | 0.043 | 0.04 | 0.026 | 0.059 | -0.008 | -0.022 | 0.024 | -0.318 (active) |
